# Activity calls are given as the source filed them.
# How the values were obtained:
# [1] = system: Human papillomavirus type 1a protein E7 (residues 44-93); test: small molecules binding HPV E7 44-93 – biochemical, small-molecule microarray, residues 44-93, 635 nm fluorescence, primary screen (AID 1108); settings: fluorescence 635 nm, higher = more signal;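 also: E7 fragment applied at 1 µg/mL in TBST for 1 h at 4 C; score combines spot fluorescence with its signal to noise ratio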
# [2] = hepatitis C replication reporter changes, two-sided – Huh7 cells, luciferase reporter, HCV replication inhibitor project, primary screen (AID 1109); settings: Huh7 HCV replicon luciferase reporter, 48 h; higher = more signal;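 also: huh7 hepatoma cells harbouring a luciferase neomycin HCV replicon reporter; luciferase luminescence as measure of HCV replicon replication; test concentration not given here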
# [3] = biological target: Left-right determination factor 2 (Homo sapiens) (UniProt O00292); test: small molecules binding LEFTY2 protein – biochemical, small-molecule microarray, 635 nm fluorescence scan, primary screen (AID 1110); settings: higher = more signal
# Sequence of Left-right determination factor 2 (Homo sapiens) (O00292 whole entry, looked up): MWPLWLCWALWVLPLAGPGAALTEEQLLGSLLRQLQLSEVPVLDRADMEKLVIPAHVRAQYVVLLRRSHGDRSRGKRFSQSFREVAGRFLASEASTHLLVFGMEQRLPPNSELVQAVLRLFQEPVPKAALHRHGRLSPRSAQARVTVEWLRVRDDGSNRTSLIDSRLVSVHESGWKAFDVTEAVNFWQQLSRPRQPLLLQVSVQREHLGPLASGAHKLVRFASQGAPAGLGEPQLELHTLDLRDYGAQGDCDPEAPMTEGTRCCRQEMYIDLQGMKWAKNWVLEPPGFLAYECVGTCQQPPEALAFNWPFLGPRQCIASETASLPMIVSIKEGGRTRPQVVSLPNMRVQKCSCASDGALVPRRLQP
# [4] = biological target: Calmodulin-1 (Homo sapiens) (UniProt P0DP23); test: small molecules binding calmodulin-1 with EGTA – biochemical, small-molecule microarray, Cy5-labelled CALM1, profiling panel (AID 1111); settings: Cy5-CALM1 binding fluorescence, higher = more signal;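 also: labelled calmodulin applied in Tris saline Tween buffer holding calcium plus EGTA and DTT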
# [5] = biological target: Calmodulin-1 (Homo sapiens) (UniProt P0DP23); test: small molecules binding Ca-loaded calmodulin-1 – biochemical, small-molecule microarray, Cy5-labelled CALM1, plus calcium, artefact control for SMM control-protein annotation, profiling panel (AID 1112); settings: Cy5-CALM1 binding fluorescence, higher = more signal;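 also: score merges spot fluorescence with signal to noise from triplicate slides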
# [6] = probe aWnt5a binding to arrayed compounds – biochemical, biotinylated probe, 635/667 nm fluorescence, primary screen (AID 1113); settings: small-molecule microarray, higher = more signal;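 also: score merges 667 nm fluorescence intensity with signal-to-noise per printed feature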
# [7] = probe aShh binding to arrayed compounds – biochemical, biotinylated probe, 635/667 nm fluorescence, primary screen (AID 1114); settings: small-molecule microarray, higher = more signal;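 also: probe is biotin-labelled aShh protein from a stem cell growth factor screen; measures binding of labelled protein to compounds printed on the slide; score merges feature fluorescence at 667 nm with signal-to-noise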
# [8] = probe aNog binding to arrayed compounds – biochemical, biotinylated probe, 635/667 nm fluorescence, primary screen (AID 1115); settings: small-molecule microarray, higher = more signal;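 also: probe is biotinylated aNog protein used at 0.15 µg/mL for 1 h at 4 C; z-score combines 667 nm fluorescence of each spot with its signal to noise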
# [9] = biological target: Torsin-1A-interacting protein 1 (Homo sapiens) (UniProt Q5JTV8); test: compound microarray binding of lysate hLAP1 – cell lysate, small-molecule microarray, COS7 lysate, 635/667 nm fluorescence, primary screen (AID 1116); settings: 635 nm fluorescence, higher = more signal
# Sequence of Torsin-1A-interacting protein 1 (Homo sapiens) (Q5JTV8 whole entry, looked up): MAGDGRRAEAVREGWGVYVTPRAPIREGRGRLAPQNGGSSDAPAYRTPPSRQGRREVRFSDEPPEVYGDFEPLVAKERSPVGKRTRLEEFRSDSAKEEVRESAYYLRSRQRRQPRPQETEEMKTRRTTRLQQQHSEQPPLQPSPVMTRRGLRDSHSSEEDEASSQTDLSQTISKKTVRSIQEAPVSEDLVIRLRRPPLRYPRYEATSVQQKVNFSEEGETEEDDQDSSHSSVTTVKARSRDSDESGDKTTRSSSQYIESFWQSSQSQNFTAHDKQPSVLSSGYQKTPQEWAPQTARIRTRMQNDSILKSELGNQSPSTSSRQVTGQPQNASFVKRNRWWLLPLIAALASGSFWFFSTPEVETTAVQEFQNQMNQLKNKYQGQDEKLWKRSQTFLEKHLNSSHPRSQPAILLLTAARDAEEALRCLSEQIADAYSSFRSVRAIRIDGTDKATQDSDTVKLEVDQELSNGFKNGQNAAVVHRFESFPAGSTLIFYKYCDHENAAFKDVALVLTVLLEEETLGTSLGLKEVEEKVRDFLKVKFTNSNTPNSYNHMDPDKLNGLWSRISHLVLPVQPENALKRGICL
# [10] = biological target: Alpha-bungarotoxin (Bungarus multicinctus) (UniProt P60615); test: compounds binding labelled alpha-BTX control protein – biochemical, small-molecule microarray, Alexa647 label, 635/667 nm fluorescence, artefact control for SMM control protein annotation, profiling panel (AID 1117); settings: alpha-BTX-A647 binding fluorescence, higher = more signal
# Sequence of Alpha-bungarotoxin (Bungarus multicinctus) (P60615 whole entry, looked up): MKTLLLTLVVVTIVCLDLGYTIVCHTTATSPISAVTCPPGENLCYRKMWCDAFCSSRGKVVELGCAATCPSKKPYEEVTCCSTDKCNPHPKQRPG
# Albumin (Bos taurus) = Albumin (Bos taurus) (UniProt P02769); test: compounds binding labelled BSA control protein – biochemical, small-molecule microarray, Alexa647 label, 635/667 nm fluorescence, artefact control for SMM control protein annotation, profiling panel (AID 1118); settings: BSA-A647 binding, fluorescence 635 nm, higher = more signal;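 also: score merges 667 nm emission intensity and signal-to-noise per printed compound spot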
# Sequence of Albumin (Bos taurus) (P02769 whole entry, looked up): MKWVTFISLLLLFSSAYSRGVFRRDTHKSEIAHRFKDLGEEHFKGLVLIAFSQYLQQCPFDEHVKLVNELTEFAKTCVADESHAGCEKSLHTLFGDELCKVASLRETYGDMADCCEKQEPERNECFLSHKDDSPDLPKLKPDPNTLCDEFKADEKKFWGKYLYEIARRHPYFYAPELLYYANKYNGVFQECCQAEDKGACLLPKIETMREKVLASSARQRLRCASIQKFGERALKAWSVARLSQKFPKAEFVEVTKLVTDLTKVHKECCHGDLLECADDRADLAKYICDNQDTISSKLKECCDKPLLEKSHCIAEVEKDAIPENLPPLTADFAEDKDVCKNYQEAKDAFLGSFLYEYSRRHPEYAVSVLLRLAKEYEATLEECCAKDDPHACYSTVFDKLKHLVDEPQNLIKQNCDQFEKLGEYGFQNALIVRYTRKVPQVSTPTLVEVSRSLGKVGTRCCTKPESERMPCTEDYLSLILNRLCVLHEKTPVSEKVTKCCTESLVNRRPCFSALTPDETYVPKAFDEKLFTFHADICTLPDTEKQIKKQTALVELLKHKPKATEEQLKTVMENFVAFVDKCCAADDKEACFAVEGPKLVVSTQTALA
# [11] = probe aXIP binding to arrayed compounds – biochemical, NeuroSMM set, 635/667 nm fluorescence, primary screen (AID 1119); settings: small-molecule microarray, higher = more signal, called active from +8 up or from −8 down;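 also: probe is the protein aXip251-270 applied at 1 µg/mL to compound-printed slides; binding of probe to printed compounds measured as 667 nm fluorescence plus signal to noise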
# [12] = probe aNOTCH3 binding on compound microarray – biochemical, small-molecule microarray, 635/667 nm fluorescence, primary screen (AID 1120); settings: higher = more signal;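 also: probe is a biotin-tagged antibody raised against NOTCH3 rather than NOTCH3 protein; score merges spot fluorescence near 667 nm with spot signal to noise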
# [13] = probe aNOTCH2 binding on compound microarray – biochemical, small-molecule microarray, 635/667 nm fluorescence, primary screen (AID 1121); settings: higher = more signal;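 also: score merges feature fluorescence read at 667 nm with its signal to noise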
# [14] = biological target: Carbonic anhydrase 2 (Homo sapiens) (UniProt P00918); test: compounds binding carbonic anhydrase 2 – biochemical, small-molecule microarray, Alexa647-labelled CAII, profiling panel (AID 1122); settings: CAII-A647 binding fluorescence, higher = more signal
# [15] = COS7 lysate on small-molecule microarray, probe aHis, 635 nm (AID 1123); settings: COS7 cell lysate, fluorescence, higher = more signal;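 also: z-score combines 667nm fluorescence intensity with signal-to-noise per printed compound spot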
# [16] = probe aLAP1 signal on lysate-treated microarray – cell lysate, small-molecule microarray, COS7 lysate, primary screen (AID 1124); settings: probe aLAP1, fluorescence, higher = more signal;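 also: lysate comes from COS7 cells expressing LAP1 and is applied at 0.3 µg/mL; score merges spot fluorescence near 667 nm with signal-to-noise over triplicate slides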
# Sam68 (KHDRBS1) = test: compounds binding KHDRBS1 protein – biochemical, small-molecule microarray, 635 nm fluorescence, primary screen (AID 1125); settings: higher = more signal;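 also: score merges 667 nm channel intensity with signal to noise over triplicate slides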
# [17] = system: Chordin-like protein 2 (CHRDL2); test: compounds binding chordin-like 2 – biochemical, small-molecule microarray, 635 nm fluorescence, primary screen (AID 1126); settings: fluorescence 635 nm, higher = more signal;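 also: printed compound slides probed with Chrdl2 protein at 4 µg/mL for 1 h at 4 C; score merges 667 nm emission intensity with signal to noise over three replicate slides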
# [18] = biological target: Concanavalin-A (Canavalia ensiformis) (UniProt P02866); test: compounds binding concanavalin A lectin – biochemical, small-molecule microarray, Alexa647 label, 635 nm, artefact control for SMM control protein annotation, primary screen (AID 1127); settings: ConA-A647 binding fluorescence, higher = more signal;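 also: z combines 667 nm emission intensity with signal-to-noise across three replicate slides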
# Sequence of Concanavalin-A (Canavalia ensiformis) (P02866 whole entry, looked up): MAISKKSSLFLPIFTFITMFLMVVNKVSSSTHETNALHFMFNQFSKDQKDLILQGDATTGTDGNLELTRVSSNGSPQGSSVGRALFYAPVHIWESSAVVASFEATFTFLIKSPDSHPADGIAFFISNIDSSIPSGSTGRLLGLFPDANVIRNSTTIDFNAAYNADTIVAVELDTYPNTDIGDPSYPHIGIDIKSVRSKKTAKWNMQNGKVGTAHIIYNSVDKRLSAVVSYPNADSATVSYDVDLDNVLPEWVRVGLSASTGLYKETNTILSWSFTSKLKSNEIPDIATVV
Structure (SMILES),composite z-score [1],z-score [2],composite z-score [3],composite z-score [4],composite z-score [5],composite z-score [6],composite z-score [7],composite z-score [8],composite z-score [9],composite z-score [10],composite z-score (Albumin (Bos taurus)),composite Z-score [11],composite z-score [12],composite z-score [13],composite z-score [14],composite z-score [15],composite z-score [16],composite z-score (Sam68 (KHDRBS1)),composite z-score [17],composite z-score [18]
O=C1OCCC/C=C\[C@H]2OC34C=CCN(CCN5CCOCC5)C(=O)[C@H]3N(CCCCCCO)C(=O)[C@@H]4C12 (stereo not given in full),-0.776,0.857,-0.311,-0.523,-0.909,-0.18,-0.0553,-0.103,1.52,-0.162,0.719,1.02 (inactive),-0.0947,-0.144,0.867,0.817,1.57,0.184,-0.394,-0.324
CC[C@H]1C2=C3C(CC[C@H]4C(OCc5ccc(F)cc5C(F)(F)F)OC[C@](C)([C@@H]34)N(C(=O)OC(C)(C)C)C2)C(COC)C1COC (stereo not given in full),0.732,-0.25,-0.696,0.914,0.771,0.0768,-0.214,1.33,-0.0575,0.0915,0.515,0.0377 (inactive),0.0851,-0.0372,0.687,1.1,-0.115,0.0783,-0.882,0.401
CCOc1cc(C(O)C2C=CC3C(=O)N(c4ccccc4)C(=O)C3N2Nc2ccc(C#N)cc2)ccc1O (stereo not given),0.0289,-0.131,-0.0669,1.81,0.0646,-0.261,-0.315,0.0582,0.562,1.28,0.876,0.793 (inactive),0.0638,-0.171,0.877,0.825,0.876,-0.0645,-0.879,1.03
C=CCC(OC(C)=O)[C@@H]1[C@@H](N(Cc2cc3ccccc3o2)C(=O)c2ccc(-c3ccccc3)cc2)c2cc(OCCCO)ccc2N1C(=O)c1ccc2ccccc2c1 (stereo not given in full),0.143,-1.48,0.0403,0.137,0.185,-0.0398,0.0048,-0.466,0.612,0.264,0.0005,0.142 (inactive),-0.154,-0.106,-0.105,0.612,0.0944,0.095,0.0295,-0.0066
CCCC[C@@H](O)C1=C(COc2ccccc2)C[C@H]2C(=O)N(C)C(=O)[C@H]2[C@H]1CO,-1.05,-0.408,-0.164,-0.756,-0.527,-0.195,-0.2,-0.519,-1,-0.149,-0.261,-0.191 (inactive),-0.201,-0.173,-0.482,-0.61,-0.357,-0.501,0.103,-0.425
C=CCOC(=O)[C@H]1[C@@H]2C(=O)O[C@@H](c3ccccc3)[C@@H](c3ccccc3)N2[C@@H](c2ccc(OCCOC(=O)[C@@H]3C[C@@H]4C(=O)N5CCC[C@H]5C(=O)N4[C@@H]3c3ccc(O)cc3)cc2)[C@]12C(=O)Nc1ccc(I)cc12,-0.0566,-1.71,0.621,0.793,0.29,-0.117,-0.155,0.633,0.521,0.881,-0.572,0.486 (inactive),-0.33,-0.118,0.0118,0.897,0.163,0.27,0.851,1.01
C=C(COC)/C(=C/C[C@H](OC(C)=O)c1ccc(OCCO)cc1)c1cc(C(=O)OC)ccc1OC,0.697,-1.13,0.695,-0.24,-0.845,-0.0792,-0.169,0.449,2.13,0.0079,-0.115,0.835 (inactive),0.0642,-0.107,0.622,0.685,-0.0565,1.07,0.501,0.519
COC(=O)c1c(CC[C@@H](CO)NC(=O)N2CCC[C@H]2Cn2cc(Cc3ccccc3)nn2)oc(C(C)=O)c1C(=O)OC,0.916,0.139,-0.0041,-0.128,-0.658,-0.0778,-0.167,0.113,0.0411,0.17,0.0832,-0.413 (inactive),0.233,-0.133,0.643,1.33,0.381,0.694,0.668,0.488
CCC(CC)C(O)C1C=CC2C(=O)N(c3ccccc3)C(=O)C2N1Nc1ccc(C(C)C)cc1 (stereo not given),1.28,-0.652,-0.0146,1.04,0.419,-0.0643,0.698,0.967,1.23,1.27,0.682,0.15 (inactive),0.213,0.197,0.691,2.24,0.359,1.3,-0.0149,0.922
C=C(CCCC)/C(=C/C[C@@H](OC(=O)c1ccncc1)c1ccccc1OCCO)c1cnc2ccccc2c1,1.33,-2.77,0.845,0.616,-0.759,0.16,-0.0849,-0.218,1.92,1.35,0.459,-0.869 (inactive),0.28,-0.105,0.719,0.457,0.603,1.3,0.924,1.07
COC(=O)[C@@]1(Cc2ccc(OC)cc2)[C@H]2c3cc(C(=O)N(C)C)n(C[C@H](O)CO)c3C[C@H]2CN1C(=O)c1ccccc1,-1.21,-0.966,-0.415,2.33,1.32,0.108,0.86,2.14,2.07,1.15,0.956,-0.312 (inactive),0.301,0.462,0.782,2.24,0.828,0.833,-1.29,0.863

# Source: PubChem BioAssay
